The nature of assay [1]: qHTS RealTime-Glo MT Cell Viability Assay in HEK293 cells - 24 hour (AID 1224886). Also: top concentration of the series differs between compounds; % is scaled to controls: 0 for no effect and ±100 for the full control effect; nearly all actives have a fitted effect of over 50% in size. In short, it runs like this: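 HEK293 cells were seeded at 600 cells/well together with NanoLuc luciferase and cell-permeant prosubstrate, preincubated 5 h at 37 C/5% CO2, then given compound in DMSO by pintool. Luminescence from viable-cell prosubstrate reduction was read repeatedly over 40 h.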
(In general: Quantitative high-throughput screening tests each substance at several concentrations.)

A short description of assay [2]: qHTS RealTime-Glo MT Cell Viability Assay in HEK293 cells - 8 hour (AID 1224887). Also: top concentration of the series differs between compounds; % is scaled to controls: 0 for no effect and ±100 for the full control effect; nearly all actives have a fitted effect of over 50% in size. The gist of the method: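 Real-time viability in HEK293: signal arises when living cells convert a prosubstrate for NanoLuc in the medium, so luminescence tracks viable cell number. Compound (23 nL, DMSO) added 5 h post-seeding; kinetic reads at 0–40 h, 37 C.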
Assay [3] is described as follows: A CellTox Green Cytotoxicity Assay to monitor cytotoxicity in HEK293 cells - 16 hour (AID 1224888). Also: nearly all actives have a fitted effect of over 35% in size. Also: potency is read from the fitted curve at half-maximal effect. As to activity change: % is scaled to controls: 0 for no effect and ±100 for the full control effect. The gist of the method:
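Cells (HEK293, 600/well) and dye reagent are dispensed together. After 5 h at 37 C, 23 nL compound is pinned in. Plates stay at 37 C for 40 h with fluorescence read at 0h, 8h, 16h, 24h, 32h and 40h.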

Assay [4] can be described thus: qHTS RealTime-Glo MT Cell Viability Assay in HepG2 cells - 0 hour (AID 1224889). Also: % is scaled to controls: 0 for no effect and ±100 for the full control effect; nearly all actives have a fitted effect of over 50% in size. In short, it runs like this: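 HepG2 cells were seeded at 600 cells/well together with NanoLuc luciferase and a cell-permeant prosubstrate, preincubated 5 h at 37 C/5% CO2, then pin-dosed with compounds in DMSO. Nonlytic luminescence from viable cells was read at each time point.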
Assay [5] is described as follows: A CellTox Green Cytotoxicity Assay to monitor cytotoxicity in HepG2 cells - 8 hour (AID 1224890). Also: nearly all actives have a fitted effect of over 45% in size. Also: potency is read from the fitted curve at half-maximal effect. As to cytotoxicity increase: % is scaled to controls: 0 for no effect and ±100 for the full control effect. In short, it runs like this: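 Cells and non-lytic dye reagent are dispensed together (600 HepG2 cells/well) and incubated 5 h before DMSO compound transfer. Kinetic fluorescence is then recorded in the same wells during 40 h at 37 C.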
Assay [6] can be described thus: qHTS assay to identify small molecule antagonists of the estrogen receptor alpha (ER-alpha) signaling pathway using the BG1 cell line in the presence of 0.1 nM 17-beta-estradiol - cell viability counter screen (AID 1259241). Also: % is scaled to controls: 0 for no effect and ±100 for the full control effect; nearly all actives have a fitted effect of over 40% in size. The gist of the method:
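In this screen, hormone-deprived VM7Luc4E2 cells were seeded at 4,000 per well, dosed with compound and 0.1 nM estradiol final, and incubated 22 hr at 37C and 5% CO2; fluorogenic live-cell protease signal reported viability.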

Assay [7] in a line: qHTS assay to identify small molecule antagonists of the androgen receptor (AR) signaling pathway using the MDA cell line in the presence of 0.5 nM R1881 - cell viability counter screen (AID 1259242). Also: % is scaled to controls: 0 for no effect and ±100 for the full control effect; nearly all actives have a fitted effect of over 45% in size. The gist of the method:
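Steps: plate MDA-kb2 cells, rest 5 hr at 37C without CO2; pin in compounds in DMSO; add R1881 to 0.5 nM final; incubate 16 hr; add CellTiter-Fluor, 30 min; read fluorescence.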

For assay [8], the target named is Estrogen receptor (Homo sapiens) (UniProt P03372). The assay is described as follows: qHTS assay to identify small molecule antagonists of the estrogen receptor alpha (ER-alpha) signaling pathway using the BG1 cell line in the presence of 0.1 nM 17-beta-estradiol (AID 1259244). Also: % is scaled to controls: 0 for no effect and ±100 for the full control effect; nearly all actives have a fitted effect of over 50% in size. In short, it runs like this:
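Antagonist mode: compounds in DMSO are pinned onto VM7Luc4E2 reporter cells, 0.1 nM final 17beta-estradiol is added, and after 22 h at 37C luciferase luminescence is measured with ONE-Glo.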

A short description of assay [9]: qHTS assay to identify small molecule HDAC inhibitors - cell viability counter screen (AID 1259365). In short, it runs like this: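 Measured quantity is CellTiter-Glo luminescence from wild-type HCT-116 cells after compound incubation of 2hr at 37C, 5% CO2; reagent developed 30min at room temperature.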
Assay [10] can be described thus: qHTS assay to identify small molecule agonists of the sonic hedgehog signaling (Shh) pathway - cell viability counter screen (AID 1259366). The gist of the method: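 In quantitative high-throughput format, 3T3 Gli1-Luc cells were exposed to compounds for 24hr and multiplexed for viability using CellTiter-Fluor, incubated 1hr at 37C before the fluorescence read.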

Assay [11] can be described thus: qHTS assay to identify small molecule antagonists of the sonic hedgehog signaling (Shh) pathway - cell viability counter screen (AID 1259367). Also: % is scaled to controls: 0 for no effect and ±100 for the full control effect; nearly all actives have a fitted effect of over 55% in size. The gist of the method:
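Conditioned medium drove Shh signaling in 3T3 Gli1-Luc cells exposed to compounds at 37C and 5% CO2. Viability was determined from CellTiter-Fluor fluorescence, with reagent incubated 1 hr after 23 hr of treatment.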

Assay [12] is described as follows: qHTS assay to identify small molecule agonists of the sonic hedgehog signaling (Shh) pathway (AID 1259368; calls by dose curve;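 also: NIH/3T3-derived 3T3Gli1-Luc cells carrying a stable Gli1-driven firefly luciferase reporter; series mostly up to about 92 µM; % is scaled to controls: 0 for no effect and ±100 for the full control effect; nearly all actives have a fitted effect of over 15% in size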). In short, it runs like this:
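Cells of a mouse NIH/3T3 clone stably expressing luciferase under the Gli1 transcriptional response element are exposed to test chemicals for 24 hr at 37 C. Pathway activation is detected as a rise in luminescence.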

Assay [13] is described as follows: qHTS assay to identify small molecule antagonists of the sonic hedgehog signaling (Shh) pathway (AID 1259369; calls by dose curve; also: % is scaled to controls: 0 for no effect and ±100 for the full control effect; nearly all actives have a fitted effect of over 45% in size). The gist of the method: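 Cells are plated and held 4hr at 37 C, compounds (DMSO) are pinned in, conditioned medium is added to stimulate the pathway, and after 24hr luciferase reagent is added for 30min before luminescence is read.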
Assay [14] can be described thus: qHTS assay to identify small molecule agonists of the androgen receptor (AR) signaling pathway in the presence of an antagonist - cell viability counter screen (AID 1259379).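 Also: MDA-kb2 human breast cancer cells carrying an MMTV luciferase reporter; series mostly up to about 92 µM; % is scaled to controls: 0 for no effect and ±100 for the full control effect; nearly all actives have a fitted effect of over 25% in size.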 In short, it runs like this: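 Cytotoxicity is assessed by CellTiter-Fluor in MDA-kb2 cells carrying an MMTV-driven luciferase reporter. Cells receive 3.0uM nilutamide plus compounds at 15 concentrations and incubate 16 hr at 37C without CO2 before fluorescence reading.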

A short description of assay [15]: qHTS assay to identify small molecule agonists of the estrogen receptor beta (ER-beta) signaling pathway - cell viability counter screen (AID 1259380). Also: % is scaled to controls: 0 for no effect and ±100 for the full control effect; nearly all actives have a fitted effect of over 30% in size. In short, it runs like this:
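Cytotoxicity is measured in parallel with the reporter screen: after 16 hr compound exposure at 37C and a 2 hr LiveBLAzer step, CellTiter-Glo is added to the same ER-beta-UAS-bla HEK293T wells and luminescence read after 30 min.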

Assay [16] deals with Estrogen receptor beta (Homo sapiens) (UniProt Q92731). The experiment in a line: qHTS assay to identify small molecule agonists of the estrogen receptor beta (ER-beta) signaling pathway (AID 1259377; active = well fitted activation curve with a large enough effect in the signal ratio in the repeat runs, not every such curve was filed as active; the % refers to the signal ratio; also: % is scaled to controls: 0 for no effect and ±100 for the full control effect). The gist of the method:
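Reporter cells (HEK293T, ER-beta-UAS-bla) receive compounds or DMSO after a 6 hr pre-incubation. They then incubate 16 hr at 37C/5% CO2, and fluorescence from LiveBLAzer B/G substrate is measured after 2 hours at room temperature.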

Assay [17] shares this target. The assay is described as follows: qHTS assay to identify small molecule antagonists of the estrogen receptor beta (ER-beta) signaling pathway (AID 1259378; active = well fitted inhibition curve with a large enough effect in the signal ratio in the repeat runs, not every such curve was filed as active; the % refers to the signal ratio; also: potency is read from the fitted curve at half-maximal effect). The gist of the method: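 ER-beta-UAS-bla HEK293T (GripTite) cells in 2% charcoal-stripped FBS medium were preincubated 6 hr at 37C, dosed with compound, then stimulated with 1 nM E2 (final) for 16 hr; beta-lactamase reporter read by B/G FRET fluorescence after 2 hr substrate loading.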

Assay [18] can be described thus: qHTS assay to identify small molecule HDAC inhibitors (AID 1259364).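 Also: wild-type HCT-116 cells with endogenous class I/II HDAC activity; top concentration of the series differs between compounds; % is scaled to controls: 0 for no effect and ±100 for the full control effect; nearly all actives have a fitted effect of over 45% in size.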 The gist of the method:
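Cells (HCT-116, wild type) are seeded at 1,500 per well, incubated overnight, treated with compound in DMSO for 2 hr, then developed with HDAC-Glo I/II reagent for 30 min at room temperature.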

The nature of assay [19]: qHTS assay to identify small molecule phospholipidosis (PLD) inducers (AID 1259344; active = well fitted curve in the direction sought with a large enough effect; an effect the other way counts as inactive or inconclusive; also: % is scaled to controls: 0 for no effect and ±100 for the full control effect). The gist of the method:
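After 4 h attachment on collagen I, HepG2 cells were dosed with compound alongside LipidTOX Red, kept 24 h at 37 C, fixed, and imaged for lamellar phospholipid pits.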

Data on nine molecules can be found in PubChem BioAssay (Tox21).

Molecules are shown by their SMILES. Values without a mark were called inactive. Records with an inconclusive call do not appear. Activity calls are given as the source filed them. Unless noted, calls follow the shape of the dose curve; as a rule, active = well fitted curve in the direction sought with a large enough effect in the repeat runs; inconclusive = weak or mixed curves; inactive = no such curve, though single readings can be large; an effect the other way counts as inactive or inconclusive.

Sequence of Estrogen receptor (Homo sapiens) (P03372 whole entry, looked up): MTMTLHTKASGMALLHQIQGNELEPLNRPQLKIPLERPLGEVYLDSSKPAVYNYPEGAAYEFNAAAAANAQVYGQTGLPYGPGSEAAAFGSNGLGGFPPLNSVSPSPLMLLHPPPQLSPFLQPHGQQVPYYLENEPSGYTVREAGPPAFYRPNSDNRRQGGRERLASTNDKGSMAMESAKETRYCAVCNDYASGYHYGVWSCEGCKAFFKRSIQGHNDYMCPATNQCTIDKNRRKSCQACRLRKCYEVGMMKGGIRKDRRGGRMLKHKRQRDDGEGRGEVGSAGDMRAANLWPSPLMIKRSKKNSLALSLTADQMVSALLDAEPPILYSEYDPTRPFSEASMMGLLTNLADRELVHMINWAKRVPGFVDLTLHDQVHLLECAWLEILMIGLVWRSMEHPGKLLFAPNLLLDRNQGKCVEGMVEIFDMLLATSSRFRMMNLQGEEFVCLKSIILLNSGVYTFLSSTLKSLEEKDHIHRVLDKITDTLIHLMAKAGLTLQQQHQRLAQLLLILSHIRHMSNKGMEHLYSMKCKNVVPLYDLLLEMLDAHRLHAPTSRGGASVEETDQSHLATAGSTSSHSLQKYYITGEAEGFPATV
Sequence of Estrogen receptor beta (Homo sapiens) (Q92731 whole entry, looked up): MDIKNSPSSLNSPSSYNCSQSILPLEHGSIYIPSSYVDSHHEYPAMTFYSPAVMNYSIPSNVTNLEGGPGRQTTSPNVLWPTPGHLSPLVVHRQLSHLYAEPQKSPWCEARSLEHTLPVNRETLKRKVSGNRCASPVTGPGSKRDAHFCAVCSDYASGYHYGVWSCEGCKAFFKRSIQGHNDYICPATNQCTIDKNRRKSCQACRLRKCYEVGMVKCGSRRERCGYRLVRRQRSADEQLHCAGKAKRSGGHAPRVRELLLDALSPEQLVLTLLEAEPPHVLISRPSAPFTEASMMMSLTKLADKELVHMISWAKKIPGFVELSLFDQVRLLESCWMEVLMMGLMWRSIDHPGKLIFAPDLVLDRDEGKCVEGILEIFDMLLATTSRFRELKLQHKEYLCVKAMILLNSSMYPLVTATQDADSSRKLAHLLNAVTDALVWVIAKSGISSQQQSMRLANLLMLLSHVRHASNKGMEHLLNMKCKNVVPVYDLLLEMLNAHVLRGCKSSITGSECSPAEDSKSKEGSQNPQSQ

As for `CC(C)c1ccc(C=O)cc1`, the Potency entry in [1], in assay [2], in [3], in [4], in assay [5] and in [13] was “inactive” each time. For the same molecule, the result in assay [6], in [7], in [8], in [9], in [10] and in [11] was inactive. For the same molecule, the outcome in assay [12], in [14] and in assay [15] was inactive.
Regarding `CCC(C)OC(C)CC` (stereo unspecified), the Potency result in assay [1], in assay [2], in [3], in assay [4], in assay [5] and in assay [13] was “inactive” in each case. For the same molecule, the Potency entry in assay [16] is “inactive”. Also, the result in assay [6], in [7], in [8], in assay [9], in assay [10] and in [11] was inactive. Moreover, the outcome in [12] and in assay [14] was inactive. In addition, the Potency in [17] was 28.3 µM (active).
In the case of `CCCCCCCCCOC(=O)CCCCC(=O)OCCCCCCC`, the Potency entry in assay [1], in assay [2], in assay [4], in assay [18] and in [13] was “inactive” each time. Moreover, the Potency in assay [3] was 27.5 µM (active); in [5], 38.9 µM (active). The outcome in [6], in assay [7], in assay [9], in assay [10], in [11] and in [12] was inactive. In addition, the result in assay [14] and in assay [15] was inactive.
On to `O=NN(CCCl)C(=O)NC1CCCCC1`, for which the Potency entry in assay [1], in [2], in [3], in assay [4], in [5] and in [18] was “inactive” in each case. Besides, in [13], the Potency entry is “inactive”. Moreover, the outcome in [6], in assay [7], in assay [19], in assay [10], in [11] and in [12] was inactive. Besides, the outcome in assay [14] was inactive.
On to `c1ccc2c(CC3=NCCN3)cccc2c1`, for which the Potency entry in assay [1], in [2], in assay [3], in assay [4], in assay [5] and in assay [13] was “inactive” in each case. For the same molecule, the outcome in [6], in assay [7], in assay [19], in [9], in assay [10] and in assay [11] was inactive. For the same molecule, the result in assay [12] and in [14] was inactive.
Turning to `O=S(=O)(O)c1ccc2c(N=Nc3ccc(S(=O)(=O)O)c4ccccc34)c(O)c(S(=O)(=O)O)cc2c1`, the activity change, negative = cytotoxicity in assay [1] was 5.55% [at 6.97 µM]; in assay [2], 2.74% [at 6.97 µM]; in assay [4], 7.14% [at 6.97 µM]; in assay [6], -26.3% [at 8.39 µM]; in assay [9], -10.4% [at 8.39 µM]; in assay [14], -15.5% [at 8.39 µM]. The activity change, negative = cytotoxicity in [15] is 3.66% [at 8.39 µM]. Besides, the activity change is 8.43% [at 6.97 µM, stronger effect = higher value] in assay [3] and -2.14% [at 8.39 µM] in [12]. The cytotoxicity increase in [5] is -1.78% [at 6.97 µM]. Moreover, the viability change, negative = cytotoxic is -14.9% [at 8.39 µM] in assay [7], -12.8% [at 8.39 µM] in assay [10] and -12.4% [at 8.39 µM] in assay [11]. In addition, the molecule was classed as inactive in assay [19]. For the same molecule, the activity change, negative = inhibition in [13] is 39.1% [at 8.39 µM].
Turning to `COC(=O)CCCCC(=O)O`, the Potency entry in [1], in assay [2], in assay [3], in assay [4], in assay [5] and in [13] was “inactive” each time. The outcome in assay [6], in assay [7], in assay [8], in [9], in assay [10] and in assay [11] was inactive. Besides, the outcome in assay [12] and in assay [14] was inactive.
`CCCCCC(C)O` (stereo unspecified): the Potency entry in assay [1], in assay [2], in assay [3], in assay [4], in assay [5] and in assay [13] was “inactive” in each case. Further, the outcome in assay [6], in assay [7], in assay [8], in assay [10], in assay [11] and in assay [12] was inactive. The result in [14] and in assay [15] was inactive.
For the molecule `CC(N)CCCC(C)(C)O` (stereo unspecified), the Potency entry in [1], in [2], in [3], in assay [4], in assay [5] and in [18] was “inactive” each time. The Potency entry in [13] and in assay [16] was “inactive” throughout. In addition, the result in assay [6], in assay [7], in [19], in assay [10], in assay [12] and in [14] was inactive.
